Structures are written as SMILES. Activity calls are given as the source filed them. The calls were made as follows: active = hit-call score of the fitted dose curve at least 0.9, where 1 is the maximum; inactive = score below 0.9.

The experiment is described as follows: ATG_TGFb_CIS: Attagene CIS-FACTORIAL HepG2 Assay for human Transforming Growth Factor (TGF) (AID 2282967). The conditions noted are these: HepG2 Attagene CIS TGFb reporter, mRNA transcription; actives raise or lower the signal. As for the experimental part:
ATG_CIS is a cell-based, multiplexed-readout assay that uses HepG2, a human liver cell line, with measurements taken at 24 hours after chemical dosing in a 24-well plate.ATG_TGFb_CIS is one of 52 assay component(s) measured or calculated from the ATG_CIS assay. It is designed to make measurements of mRNA induction, a form of inducible reporter, as detected with fluorescence intensity signals by Reverse transcription polymerase chain reaction (RT-PCR) and Capillary electrophoresis technology.Data from the assay component ATG_TGFb_CIS was analyzed into 1 assay endpoint. This assay endpoint, ATG_TGFb_CIS, was analyzed with bidirectional fitting relative to DMSO as the negative control and baseline of activity. Using a type of inducible reporter, measures of mRNA for gain or loss-of-signal activity can be used to understand the reporter gene at the transcription factor-level as they relate to the gene TGFB1. Furthermore, this assay endpoint can be referred to as a primary readout, because this assay has produced multiple assay endpoints where this one serves a reporter gene function. To generalize the intended target to other relatable targets, this assay endpoint is annotated to the growth factor intended target family, where the subfamily is transforming growth factor beta.
Human liver HepG2 cells are transiently transfected with multiple reporter transcription units (MRTUs) in 6-well plates using FuGene 6 reagent (Roche; 3 ml FuGene/1 mg DNA). The MRTU constructs are regulated by a cis-regulating element (promoter). […] A major difference between the CIS and TRANS system is that in CIS activities of endogenous TFs are measured, whereas the TRANS assay evaluates changes in activities of exogenous, chimeric NR-Gal4 proteins. […] At the end of 24 hour incubation, total RNA was isolated using TriZol reagent (Invitrogen). The isolated RNA is then reverse-transcribed using oligo(dT) primer and Mo-MLV reverse transcriptase (Invitrogen) with DNAse I (Ambion) treatment for 30 min. The one-tenth of the produced cDNA was amplified by PCR using Taq DNA polymerase (Invitrogen) and two reporter sequence-specific primers. The PCR products were fluorescently labeled by primer extension with 6-arboxyfluorescein (6-FAM) 5'-labeled reporter sequence-specific primer (2 min at 95 C, 20 s at 68 C and 10 min at 72 C) and these products were digested with 5U of HpaI (New England Biolabs) for 2h at 37 C. The fragments were purified using Qiaquick PCR columns (Qiagen), analyzed on an ABI 3130xL genetic analyzer (Applied Biosystems) with peak positions identified by using a set of X-rhodamine (ROX)-labeled MapMarker1000 molecular weight standards (BioVentures). The raw capillary electrophoresis data was processed using Attagraph software (Attagene).
On to `CC(C)(C)C(=O)C=Cc1ccc(Cl)cc1`, for which the call was inactive.

In the case of `O=CN1CCCCC1`, the molecule was classed as inactive. On the same count and under the same terms, in the case of `CC(C)c1ccc2c(C(C)C)cc(C(C)C)c(S(=O)(=O)O)c2c1` it was “inactive”. On the same count and under the same terms, in the case of `O=C(O)CCCCCCCCCC(=O)O` it was “inactive”. On the same count and under the same terms, in the case of `c1ccc2c(c1)ccc1ncccc12` it was “inactive”; in that of `CC(C)(C)c1ccc(N)cc1`, “inactive”; in that of `Cc1ccc(N)c([N+](=O)[O-])c1`, “inactive”. With `CC(=O)Nc1nnc(S(N)(=O)=O)s1`, the molecule was called inactive. With `CC(=O)c1ccc2c(c1)CCCC2`, the molecule was called inactive. With `Nc1cccc(C(F)(F)F)c1`, the call was inactive. As for `CCc1ccc2c(c1)C(=O)c1ccccc1C2=O`, the call was inactive. In the case of `C1=Cc2ccccc2C1`, the molecule was classed as inactive. Same read-out and setting: in the case of `Cc1cc(=O)n(-c2ccccc2)n1C` it was “inactive”; in that of `CCCCNc1ccc(NCCCC)c2c1C(=O)c1ccccc1C2=O`, “inactive”. Still for that read-out and setting: in the case of `O=C1CCCN1CCO` it was “inactive”; in that of `CC=CCO`, “inactive”; in that of `O=C(Nc1ccccc1SSc1ccccc1NC(=O)c1ccccc1)c1ccccc1`, “inactive”. Still for that read-out and setting: in the case of `CCC(CC)C(=O)O` it was “inactive”; in that of `CCCCCCCCCCOC(C)=O`, “inactive”; in that of `C=C(C)C(=O)OCC(C)C`, “inactive”. With `COc1cc(C)ccc1C(C)C`, the molecule was called inactive. Still for that read-out and setting: in the case of `Clc1nc2ccccc2s1` it was “inactive”; in that of `CNC(=S)N(C)C`, “inactive”; in that of `C=C[Si](C)(C)O[Si](C)(C)C=C`, “inactive”. As for `CCCNC(=O)NS(=O)(=O)c1ccc(Cl)cc1`, the call was inactive. Regarding `O=c1cc(-c2ccccc2)oc2ccccc12`, the molecule was classed as inactive. The same measure, in the same setting: in the case of `CC1=CC[C@H]2C[C@@H]1C2(C)C` it was “inactive”; in that of `CCCCCCCCc1ccc(Nc2ccc(CCCCCCCC)cc2)cc1`, “inactive”; in that of `c1ccc(CCCc2ccncc2)cc1`, “inactive”. As for `C=C(C)C(=O)OCCOc1ccccc1`, the molecule was called inactive. The AC50 is the concentration giving half of the maximal activity seen. Regarding `Cc1cccc(N(C)C(=S)Oc2ccc3ccccc3c2)c1`, the half-maximal activity concentration (AC50) is 9.03 µM (active). Regarding `CC(C)c1ccc2cc(C(C)C)ccc2c1`, the outcome was inactive. As to `C#CC1(O)CC[C@H]2[C@@H]3CCC4=CCCC[C@@H]4[C@H]3CC[C@@]21C` (stereo not given in full), the half-maximal activity concentration (AC50) was 9.28 µM (active). On to `Cc1ccc2c(c1)C(=O)c1ccccc1C2=O`, for which the result was inactive. `CC(=O)[C@@]1(O)CC[C@H]2[C@@H]3C[C@H](C)C4=CC(=O)C=C[C@]4(C)[C@@]3(F)[C@@H](O)C[C@@]21C`: the molecule was classed as inactive.

For `CCC(C)OC(=O)c1ccc(O)cc1` (stereo not given), the outcome was inactive. Still for that read-out and setting: in the case of `CCOCC(=O)O` it was “inactive”; in that of `O=C(Nc1cccc(C(F)(F)F)c1)c1cc(Br)cc(Br)c1O`, “inactive”. Still for that read-out and setting: in the case of `CC(C)c1ccc(C=O)cc1` it was “inactive”; in that of `C=CC(=O)OCCOC1C2CCC1C1CC=CC12` (stereo not given), “inactive”.

(Values after PubChem BioAssay (EPA / NIEHS).)
